# Source: PubChem BioAssay
# The source made the active and inactive calls. Unless noted, the rule behind the calls is not given here.
# Experiments:
# [1] = tested on: XIP peptide (Xip251-270) binding; test: small-molecule binders of XIP peptide, primary screen, biochemical, small-molecule microarray, fluorescence 635/667 nm, 0.1 µg/mL protein (AID 1182); conditions: fluorescent protein binding, 635 nm, higher = more signal, called active from +8 up or from −8 down
# [2] = tested on: XIP peptide (Xip251-270); test: small-molecule binders of XIP peptide, primary screen, biochemical, small-molecule microarray, fluorescence 635/667 nm, 0.5 µg/mL protein (AID 1183); conditions: small-molecule microarray binding, fluorescence 635 nm; higher = more signal
# [3] = Plasmodium falciparum growth inhibition, primary screen, strain 3D7, DAPI fluorescence, 100 nL (AID 1184);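 note: parasites grown inside human red blood cells in medium with human serum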; conditions: P. falciparum 3D7 growth, 3 d, higher = more signal
# [4] = biological target: Homeobox protein Hox-A13 (Mus musculus) (UniProt Q62424); test: inhibitors of HoxA13-DNA binding, primary screen, biochemical, fluorescence polarization, labeled oligonucleotide (AID 1185); conditions: 15 min, higher = more signal, called active from +8 up or from −8 down
# Sequence of Homeobox protein Hox-A13 (Mus musculus) (Q62424 whole entry, looked up): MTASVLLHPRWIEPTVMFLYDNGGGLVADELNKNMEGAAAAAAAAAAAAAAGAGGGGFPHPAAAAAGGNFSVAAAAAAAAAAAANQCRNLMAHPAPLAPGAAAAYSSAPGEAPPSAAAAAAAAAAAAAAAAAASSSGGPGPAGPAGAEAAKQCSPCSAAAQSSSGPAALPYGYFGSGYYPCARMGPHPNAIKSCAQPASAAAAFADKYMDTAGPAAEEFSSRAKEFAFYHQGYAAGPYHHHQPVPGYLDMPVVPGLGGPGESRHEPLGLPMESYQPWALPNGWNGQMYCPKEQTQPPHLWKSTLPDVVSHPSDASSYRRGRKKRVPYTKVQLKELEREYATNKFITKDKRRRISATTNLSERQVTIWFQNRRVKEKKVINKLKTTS
# [5] = inhibitors of hydroxyurea-induced Chk1 phosphorylation, primary screen, imaging, HeLa, phospho-Chk1 antibody, percent positive cells (AID 1186); conditions: hydroxyurea-induced phospho-Chk1 immunofluorescence imaging, higher = more signal
# [6] = inhibitors of hydroxyurea-induced Chk1 phosphorylation, primary screen, imaging, HeLa, phospho-Chk1 nuclear intensity (AID 1187); conditions: hydroxyurea-induced phospho-Chk1 immunofluorescence imaging, higher = more signal
Compound,composite z-score [1],composite z-score [2],z-score [3],z-score [4],z-score [5],z-score [6]
COC(=O)[C@@]1(Cc2ccc(F)cc2)[C@H]2c3cc(C(=O)N(C)C)n(Cc4ccc(OC)c(OC)c4)c3C[C@H]2CN1C(=O)c1ccccc1,0.316 (inactive),0.835,-1.03,-3.65 (inactive),0.427 (inactive),0.753 (inactive)
C=CCOC(=O)[C@H]1[C@@H]2C(=O)O[C@@H](c3ccccc3)[C@@H](c3ccccc3)N2[C@@H](c2ccc(OCCOC(=O)[C@H]3C[C@H]4C(=O)N[C@@H](Cc5ccccc5)C(=O)N4[C@H]3c3ccc(O)cc3)cc2)[C@]12C(=O)Nc1ccccc12,2.32 (inactive),0.823,-1.62,1.08 (inactive),0.464 (inactive),0.685 (inactive)
CCOC(=O)C[C@H]1[C@H](OC(=O)c2cc3ccccc3oc2=O)[C@@H](NC(=O)c2ccc3ccccc3n2)c2cc(OCCCO)ccc2N1C(=O)c1ccccc1,0.26 (inactive),-0.224,-2.07,-0.763 (inactive),0.22 (inactive),0.249 (inactive)
COCCOC(=O)N1C(=O)[C@@]2(c3ccccc31)[C@H](C(N)=O)[C@H]1C(=O)O[C@H](c3ccccc3)[C@H](c3ccccc3)N1[C@@H]2c1ccccc1OCCO,3 (inactive),0.801,-0.418,-4.4 (inactive),0.228 (inactive),0.42 (inactive)
C=CC[C@]1(C(=O)NCc2ccccc2)N=C(c2ccc(OCCCO)cc2)O[C@H]1c1ccccc1,1.55 (inactive),0.776,-2.05,-6.34 (inactive),0.0635 (inactive),0.896 (inactive)
